Settings in all cases: mRNA level, 48 h; actives raise or lower the signal
Read-out in assay [1]: Lipoprotein lipase (LPL), LPL (gene 4023)
The assay can be described thus: LTEA_HepaRG_LPL: Life Technologies and Expression Analysis (LTEA) Assay for Lipoprotein lipase (LPL) using HepaRG (AID 2283515). The essentials: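 Concentration-response testing used half-log steps from 100 uM in 0.5% DMSO on human HepaRG cells, 48 h, duplicate wells. Phenobarbital 1 mM served as induction control; LPL mRNA was normalized to ACTB, GAPDH, POLR2A.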

Read-out in assay [2]: MicroRNA 122 (MIR122), gene 406906
The assay can be described thus: LTEA_HepaRG_MIR122: Life Technologies and Expression Analysis (LTEA) Assay for MicroRNA 122 (MIR122) using HepaRG (AID 2283516). Further: the transcript read is the microRNA miR-122. Summed up:
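Changes in transcript abundance, up or down relative to 0.5% DMSO vehicle, were scored after 48 h chemical treatment of HepaRG cells (maximum 100 uM). Quantification used TaqMan qRT-PCR normalized to housekeeping genes.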

Read-out in assay [3]: matrix metalloproteinase-10 (MMP10), MMP10 (gene 4319)
Description: LTEA_HepaRG_MMP10: Life Technologies and Expression Analysis (LTEA) Assay for matrix metalloproteinase-10 (MMP10) using HepaRG (AID 2283517). Summed up: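 In differentiated HepaRG cultures kept in 0.5% DMSO, test chemicals act for 48 h over an eight-point range with a top dose of 100 uM. Expression is then quantified by TaqMan RT-PCR against ACTB, GAPDH and POLR2A.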

Read-out in a further assay: MYC, MYC (gene 4609)
The assay can be described thus: LTEA_HepaRG_MYC: Life Technologies and Expression Analysis (LTEA) Assay for MYC using HepaRG (AID 2283518). Summed up: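 qRT-PCR read-out of MYC transcript (Fluidigm TaqMan, housekeeping-normalized) after 48 h chemical exposure of HepaRG cells; eight concentrations, top 100 uM, half-log steps. Bidirectional curve fitting against 0.5% DMSO vehicle baseline.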

Read-out in assay [4]: matrix metalloproteinase-3 (MMP3), MMP3 (gene 4314)
The assay can be described thus: LTEA_HepaRG_MMP3: Life Technologies and Expression Analysis (LTEA) Assay for matrix metalloproteinase-3 (MMP3) using HepaRG (AID 2283519). Summed up: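 Human liver HepaRG cultures received chemicals (top concentration 100 uM, 0.5% DMSO) for 48 h in duplicate. MMP3 mRNA induction or loss was then assessed via TaqMan qRT-PCR with housekeeping-gene normalisation.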

Read-out in assay [5]: Paternally Expressed 10 (PEG10), PEG10 (gene 23089)
Description: LTEA_HepaRG_PEG10: Life Technologies and Expression Analysis (LTEA) Assay for Paternally Expressed 10 (PEG10) using HepaRG (AID 2283520).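 On AC50: differentiated HepaRG human liver cells in serum-free induction medium with 0.5% DMSO; PEG10 transcript by qRT-PCR normalised to ACTB GAPDH and POLR2A.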 The essentials: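 After 48 h exposure of differentiated HepaRG cells (0.5% DMSO vehicle, eight concentrations up to 100 uM, duplicates), PEG10 mRNA was measured by TaqMan qRT-PCR. Values were normalised to endogenous control genes and analysed bidirectionally against vehicle.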

Read-out in assay [6]: Protein phosphatase 2A (PPP2R4), PTPA (gene 5524)
Description: LTEA_HepaRG_PPP2R4: Life Technologies and Expression Analysis (LTEA) Assay for Protein phosphatase 2A (PPP2R4) using HepaRG (AID 2283522). The essentials: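 Using HepaRG cultures maintained in 0.5% DMSO, chemicals are tested 48 h at up to 100 uM in duplicate. Induction or suppression of PPP2R4 mRNA, measured by qRT-PCR, is fitted bidirectionally against the vehicle baseline.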

Read-out in assay [7]: Phosphatase and tensin (PTEN), PTEN (gene 5728)
The assay can be described thus: LTEA_HepaRG_PTEN: Life Technologies and Expression Analysis (LTEA) Assay for Phosphatase and tensin (PTEN) using HepaRG (AID 2283523). The essentials:
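Expression of PTEN is quantified in the human liver line HepaRG following two days of dosing (top concentration 100 uM, half-log dilutions, 0.5% DMSO). Values derive from bidirectional curve fitting relative to DMSO controls.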

Read-out in assay [8]: solute carrier (SLC22A1), SLC22A1 (gene 6580)
The assay can be described thus: LTEA_HepaRG_SLC22A1: Life Technologies and Expression Analysis (LTEA) Assay for solute carrier (SLC22A1) using HepaRG (AID 2283524).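 On AC50: differentiated human HepaRG liver cells in serum-free induction medium; TaqMan qRT-PCR normalized to ACTB GAPDH and POLR2A housekeeping genes.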 The essentials: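 Transcript induction or suppression of SLC22A1 in human HepaRG cultures is scored after 48 h chemical treatment, with DMSO (0.5%) as baseline for bidirectional fitting. Concentrations span eight half-log points topping at 100 uM.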

Read-out in assay [9]: Pyruvate Dehydrogenase Kinase 4 (PDK4), PDK4 (gene 5166)
Description: LTEA_HepaRG_PDK4: Life Technologies and Expression Analysis (LTEA) Assay for Pyruvate Dehydrogenase Kinase 4 (PDK4) using HepaRG (AID 2283525). Summed up:
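Eight-point, half-log concentration series (max 100 uM, 0.5% DMSO) applied to differentiated HepaRG cells for 48 h in duplicate. Endpoint: PDK4 mRNA induction or repression by qRT-PCR against DMSO baseline.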

Read-out in assay [10]: NAD(P)H dehydrogenase [quinone] 1 (NQO1), NQO1 (gene 1728)
The assay can be described thus: LTEA_HepaRG_NQO1: Life Technologies and Expression Analysis (LTEA) Assay for NAD(P)H dehydrogenase [quinone] 1 (NQO1) using HepaRG (AID 2283526). The essentials: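 In this assay, gene expression is read by qRT-PCR after 48 h exposure of HepaRG cells to eight concentrations (max 100 uM, half-log) in 0.5% DMSO. Each chemical runs in duplicate, and activity is scored relative to vehicle.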

Read-out in assay [11]: Nuclear factor erythroid 2-related factor 2 (Homo sapiens) (UniProt Q16236)
Description: LTEA_HepaRG_NFE2L2: Life Technologies and Expression Analysis (LTEA) Assay for Nuclear factor erythroid 2-related factor 2 (NFE2L2) Transcription Factor using HepaRG (AID 2283527).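 Further: TaqMan qRT-PCR transcript level normalised to ACTB GAPDH and POLR2A housekeeping genes.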 The essentials:
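Human liver HepaRG line treated in duplicate for 48 h with an eight-point series topping at 100 uM. Gene expression of NFE2L2 by qRT-PCR, bidirectionally fitted against the vehicle control.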

Read-out in assay [12]: succinate dehydrogenase complex iron sulfur subunit B (SDHB), SDHB (gene 6390)
The assay can be described thus: LTEA_HepaRG_SDHB: Life Technologies and Expression Analysis (LTEA) Assay for succinate dehydrogenase complex iron sulfur subunit B (SDHB) using HepaRG (AID 2283528). Summed up: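 A human HepaRG culture in serum-free induction medium received test chemicals for 48 h over an eight-point range capped at 100 uM. SDHB expression change was quantified by qRT-PCR.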

Read-out in assay [13]: Signal transducer and activator of transcription 3 (Homo sapiens) (UniProt P40763)
The assay can be described thus: LTEA_HepaRG_STAT3: Life Technologies and Expression Analysis (LTEA) Assay for Signal transducer and activator of transcription (STAT3) using HepaRG (AID 2283529). The essentials: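 In this transcriptional endpoint, HepaRG cultures receive test chemicals at up to 100 uM for 48 h, tested in duplicate. STAT3 mRNA is normalized to ACTB, GAPDH and POLR2A.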

Read-out in assay [14]: solute carrier (SLCO1B1), SLCO1B1 (gene 10599)
Description: LTEA_HepaRG_SLCO1B1: Life Technologies and Expression Analysis (LTEA) Assay for solute carrier (SLCO1B1) using HepaRG (AID 2283530). The essentials:
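SLCO1B1 transcript read by qRT-PCR (Fluidigm arrays), normalized to three housekeeping genes, after 48 h chemical exposure of HepaRG cells; bidirectional concentration-response fitting versus 0.5% DMSO baseline. Eight-point half-log series, maximum 100 uM.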

Read-out in assay [15]: sulfotransferase 2A1 (SULT2A1), SULT2A1 (gene 6822)
The assay can be described thus: LTEA_HepaRG_SULT2A1: Life Technologies and Expression Analysis (LTEA) Assay for sulfotransferase 2A1 (SULT2A1) using HepaRG (AID 2283531). Summed up:
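HepaRG, 48 h chemical exposure, 8-pt half-log curve from 100 uM in 0.5% DMSO, duplicates. Readout: TaqMan qRT-PCR of SULT2A1 mRNA, housekeeping-normalized. Bidirectional fit vs DMSO baseline.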

Read-out in assay [16]: Transforming Growth Factor (TGFA), TGFA (gene 7039)
Description: LTEA_HepaRG_TGFA: Life Technologies and Expression Analysis (LTEA) Assay for Transforming Growth Factor (TGFA) using HepaRG (AID 2283532). Summed up: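 Gene expression of TGFA was quantified by qRT-PCR after human HepaRG cells were treated for 48 h with test chemicals (eight concentrations, highest 100 uM, 0.5% DMSO). Activity in either direction was fitted relative to DMSO.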

Read-out in assay [17]: Transforming Growth Factor (TGFB1), TGFB1 (gene 7040)
The assay can be described thus: LTEA_HepaRG_TGFB1: Life Technologies and Expression Analysis (LTEA) Assay for Transforming Growth Factor (TGFB1) Transporter using HepaRG (AID 2283533). The essentials: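 qRT-PCR readout of TGFB1 transcript in HepaRG lysates, normalized to three housekeeping genes; gain or loss of signal fitted relative to 0.5% DMSO vehicle. Exposure: 48 h, 8-point curve from 100 uM, duplicate wells.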

Read-out in the next assay: TIMP1, TIMP1 (gene 7076)
The assay can be described thus: LTEA_HepaRG_TIMP1: Life Technologies and Expression Analysis (LTEA) Assay for TIMP1 using HepaRG (AID 2283534).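 Further: TaqMan qRT-PCR signal normalized to ACTB GAPDH and POLR2A housekeeping genes.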 The essentials: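 HepaRG, 48 h exposure, 8-pt half-log series from 100 uM in 0.5% DMSO, duplicates; TIMP1 transcript by Fluidigm qRT-PCR, housekeeping-normalized; bidirectional curve fit vs DMSO baseline.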

One may read the AC50 as the midpoint of the concentration-response curve, whichever way the signal moves.

Activity calls are given as the source filed them. How the source made its calls: active means hit-call score of the fitted dose curve at least 0.9, where 1 is the maximum; inactive means score below 0.9.

Signal transducer and activator of transcription 3 (Homo sapiens), sequence (P40763 whole entry, looked up): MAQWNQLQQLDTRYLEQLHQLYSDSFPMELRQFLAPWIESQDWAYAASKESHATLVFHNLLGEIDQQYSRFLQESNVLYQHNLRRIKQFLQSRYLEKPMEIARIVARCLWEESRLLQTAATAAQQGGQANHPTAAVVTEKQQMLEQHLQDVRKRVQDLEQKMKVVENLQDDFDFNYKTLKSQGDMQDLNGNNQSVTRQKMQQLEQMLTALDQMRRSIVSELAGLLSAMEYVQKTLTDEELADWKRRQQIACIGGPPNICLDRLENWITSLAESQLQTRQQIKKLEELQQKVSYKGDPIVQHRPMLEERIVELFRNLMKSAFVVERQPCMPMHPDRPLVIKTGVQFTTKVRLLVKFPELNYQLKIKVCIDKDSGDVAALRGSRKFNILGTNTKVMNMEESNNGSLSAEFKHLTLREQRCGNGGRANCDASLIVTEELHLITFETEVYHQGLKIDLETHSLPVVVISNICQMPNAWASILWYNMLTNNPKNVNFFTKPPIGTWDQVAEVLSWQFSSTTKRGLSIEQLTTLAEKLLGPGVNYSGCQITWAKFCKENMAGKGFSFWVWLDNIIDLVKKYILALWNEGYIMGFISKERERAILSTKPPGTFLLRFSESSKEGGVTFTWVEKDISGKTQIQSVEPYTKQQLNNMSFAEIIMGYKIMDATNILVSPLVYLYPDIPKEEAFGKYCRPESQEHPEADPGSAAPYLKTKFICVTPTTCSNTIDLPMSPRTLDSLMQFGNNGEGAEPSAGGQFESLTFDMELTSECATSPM
Nuclear factor erythroid 2-related factor 2 (Homo sapiens), sequence (Q16236 whole entry, looked up): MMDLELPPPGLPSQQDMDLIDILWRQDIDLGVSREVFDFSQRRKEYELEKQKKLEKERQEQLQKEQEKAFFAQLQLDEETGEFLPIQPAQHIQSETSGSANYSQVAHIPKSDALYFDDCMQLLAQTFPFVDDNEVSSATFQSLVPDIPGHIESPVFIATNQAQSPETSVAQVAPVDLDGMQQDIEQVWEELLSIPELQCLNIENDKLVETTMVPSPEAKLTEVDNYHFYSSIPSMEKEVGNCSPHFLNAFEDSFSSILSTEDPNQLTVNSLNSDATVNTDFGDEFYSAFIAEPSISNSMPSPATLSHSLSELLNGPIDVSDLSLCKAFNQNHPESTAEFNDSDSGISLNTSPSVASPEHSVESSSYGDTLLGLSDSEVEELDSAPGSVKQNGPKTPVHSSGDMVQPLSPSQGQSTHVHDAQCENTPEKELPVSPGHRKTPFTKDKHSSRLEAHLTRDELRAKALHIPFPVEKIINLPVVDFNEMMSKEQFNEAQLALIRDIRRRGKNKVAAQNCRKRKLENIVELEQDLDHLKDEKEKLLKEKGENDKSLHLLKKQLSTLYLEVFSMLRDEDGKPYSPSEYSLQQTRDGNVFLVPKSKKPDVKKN

Take `CC1=C(C(=O)Nc2ccccc2)SCCO1`: the results for the AC50 in assay [1] and in [8] were 36.5 µM (active) and 14.2 µM (active), respectively. Further, the outcome was “inactive” in assay [2]; “inactive” in assay [3]; “inactive” with MYC, MYC (gene 4609); “inactive” in assay [4]; “inactive” in assay [5]; “inactive” in [6]. Also, the outcome in assay [7], in assay [9], in assay [10], in assay [11], in assay [12] and in [13] was inactive. Also, the outcome in assay [14] is “inactive”; in [15] it was “inactive”; in [16] it was “inactive”; in assay [17] it was “inactive”; with TIMP1, TIMP1 (gene 7076), “inactive”.

`COC(=O)C=C(C)OP(=O)(OC)OC`: the outcome was “inactive” in assay [1]; “inactive” in assay [2]; “inactive” in assay [3]; “inactive” with MYC, MYC (gene 4609); “inactive” in assay [4]; “inactive” in assay [5]. Besides, the outcome in [6], in assay [7], in [8], in assay [9], in assay [10] and in [11] was inactive. The result in assay [12], in assay [13], in assay [14], in assay [15], in assay [16] and in assay [17] was inactive. Also, in the assay with TIMP1, TIMP1 (gene 7076), the call was inactive.

Turning to `Fc1ccc(Oc2ccnc3cc(Cl)cc(Cl)c23)cc1`, the outcome in [1] is “inactive”; in [2], “inactive”; in [3], “inactive”; with MYC, MYC (gene 4609) it was “inactive”; in assay [4], “inactive”; in [6], “inactive”. Moreover, the result in assay [7], in assay [10], in assay [11], in [12], in [13] and in assay [14] was inactive. For the same molecule, the outcome in assay [15] is “inactive”; in assay [16], “inactive”; with TIMP1, TIMP1 (gene 7076), “inactive”. For the same molecule, the AC50 in assay [5] is 33.5 µM (active); in assay [8], 97.8 µM (active); in assay [9] it was 50 µM (active); in assay [17], 50 µM (active).

Regarding `Oc1ccccc1-c1ccccc1`, the outcome is “inactive” in assay [2]; “inactive” in assay [3]; “inactive” with MYC, MYC (gene 4609); “inactive” in assay [4]; “inactive” in assay [5]; “inactive” in assay [6]. The call in [7], in assay [8], in assay [9], in assay [10], in [11] and in [12] was inactive. The outcome was “inactive” in assay [13]; “inactive” in assay [14]; “inactive” in assay [15]; “inactive” in assay [16]; “inactive” in assay [17]; “inactive” in the assay with TIMP1, TIMP1 (gene 7076).

Source of the values: PubChem BioAssay (EPA / NIEHS).
